We go through 55 molecules from PubChem BioAssay AID686978 (National Center for Advancing Translational Sciences (NCATS), 2013).

Out of some 420,000 compounds screened, about 64,000 (15%) were called active. Not shown: some 27% with an inconclusive outcome. These entries were drawn from the full list. A number with no mark means an inactive call. Calls follow the shape of the dose curve; as a rule, active = well fitted inhibition curve with a large enough effect; inconclusive = small, poorly fitted or top-dose-only effect; inactive = flat fitted curve, though single readings scatter.
% is scaled to controls: 0 for no effect and ±100 for the full control effect; potency is read from the fitted curve at half-maximal effect.

The nature of this assay: qHTS for Inhibitors of human tyrosyl-DNA phosphodiesterase 1 (TDP1): qHTS in cells in absence of CPT. Also: nearly all actives have a fitted effect of over 55% in size. Conditions: DT40 Tdp1-/- hTDP1 cells, no CPT, ATP luminescence, 48 h; activity change, negative = growth inhibition: at 46.2 µM (top of the series). A digest of the protocol:
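Compound effects on proliferation are scored in DT40 Tdp1-/-;hTDP1 cells in the absence of CPT. ATP levels (CellTiter-Glo luminescence) are recorded after a ≥48 hr, 37 °C incubation.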
For `O=C(O)C1OC(C(=O)O)C2C1C(F)(F)C2(F)F` (stereo not given), the “activity change, negative = growth inhibition” value is 0.936%.

Take `CCn1c(SCc2ccc(C)cc2)nnc1-c1nn(-c2ccccc2)ccc1=O`: the “activity change, negative = growth inhibition” value is -27.9%.

As for `O=C(Nn1cnnc1)c1cc(Cl)ccc1Cl`, the “activity change, negative = growth inhibition” value is -10.9%.

Turning to `Cc1csc(NC(=O)CSc2nc(=O)n(CCCN(C)C)c3c2CCC3)n1`, the “activity change, negative = growth inhibition” value was 4.86%.

For the molecule `O=C(CCN1C(=O)/C(=C/c2cccs2)SC1=S)NNC(=O)c1cccc(O)c1`, the “activity change, negative = growth inhibition” value is -11.1%.

`CC(C)C[C@H]1CN=C(Nc2ccccc2)N1CC1CCCCC1`: the Potency is 16.4 µM (active).

On to `O=C(O)CC(c1ccccc1F)N1Cc2ccccc2C1=O` (stereo not given), for which the “activity change, negative = growth inhibition” value is 2.01%.

With `CCn1cc(C(=O)N2CCN(c3cc(C)ccc3C)CC2)c(=O)c2cc(S(=O)(=O)N(C)C3CCCCC3)ccc21`, the Potency was 18.4 µM (active).

Take `O=C(NC1Cc2ccccc2C1)c1cc(COc2cccc(C(F)(F)F)c2)on1`: the “activity change, negative = growth inhibition” value was -11.7%.

For `CCOCCCNC(=O)C(NC(=O)c1ccccc1O)c1ccccc1` (stereo not given), the “activity change, negative = growth inhibition” value is -7.83%.

As to `CCCCC(=O)Nc1nc(C)c(-c2csc(Nc3ccc(Cl)cc3)n2)s1`, the Potency is 23.1 µM (active).

Take `Cc1cccc(CSc2nnc(C)c(=O)n2N)c1`: the “activity change, negative = growth inhibition” value is -23%.

On to `Cc1ccccc1CNC(=O)C1CCCN(S(=O)(=O)N(C)c2ccc(F)cc2)C1` (stereo not given), for which the Potency was 18.4 µM (active).

With `Cc1ccc(-n2c(=O)cc(N3CCN(Cc4ccccc4)CC3)[nH]c2=O)cc1`, the “activity change, negative = growth inhibition” value was -10.6%.

Turning to `CCc1ccc(NC(=O)N2CCc3ccccc3C2)cc1`, the “activity change, negative = growth inhibition” value is -15%.

As to `COc1ccc(N(C)C(=O)C2CCN(S(=O)(=O)c3cc(Br)cc4c3N(C(C)=O)CC4)CC2)cc1`, the “activity change, negative = growth inhibition” value is -24%.

For `O=C1/C(=C\c2ccc([N+](=O)[O-])cc2)CS(=O)(=O)C/C1=C/c1ccc([N+](=O)[O-])cc1`, the Potency is 0.0231 µM (active).

Take `CNC(=O)C1CC(=O)N(c2ccc(OCC(=O)Nc3ccccc3C)cc2)C1` (stereo not given): the “activity change, negative = growth inhibition” value is 13.1%.

Turning to `CC(C)(C)SCCNC(=O)c1cccc([N+](=O)[O-])c1`, the “activity change, negative = growth inhibition” value was -20.7%.

Regarding `O=C(CC1CCCCC1)NCc1ccco1`, the “activity change, negative = growth inhibition” value is -7.57%.

With `Cc1cnc(C)c(-c2cc(F)c3c(c2)CC(CNC(=O)c2cccc(Cn4cccn4)c2)O3)n1` (stereo not given), the “activity change, negative = growth inhibition” value is -26.2%.

Take `O=C(CSc1n[nH]c(-c2cccnc2)n1)Nc1ccc(Cl)cc1`: the “activity change, negative = growth inhibition” value was -10.4%.

With `CCOc1ccc(-c2n[nH]c(=S)n2/N=C/c2cc3c(cc2[N+](=O)[O-])OCO3)cc1`, the “activity change, negative = growth inhibition” value is -20.6%.

On to `Cc1[nH]c(C)c(S(=O)(=O)N2CCC(C)CC2)c1C(=O)N1CCCC1`, for which the “activity change, negative = growth inhibition” value is 3.3%.

Take `C[C@@H]1CN([C@@H](C)CO)C(=O)CCCn2cc(nn2)CO[C@H]1CN(C)S(=O)(=O)c1ccc(-n2cccn2)cc1`: the “activity change, negative = growth inhibition” value was 1.79%.

In the case of `COc1ccc(CCNC(=O)COC(=O)c2ccc[nH]c2=O)cc1`, the “activity change, negative = growth inhibition” value was 2.84%.

As to `COc1ccc(-n2c(SCC(=O)Nc3sc4c(c3C#N)CCCC4)nnc2-c2ccc(O)cc2)cc1`, the “activity change, negative = growth inhibition” value is 10.1%.

`Cc1ccc(N=C2NC(=O)c3cccc([N+](=O)[O-])c32)cc1`: the “activity change, negative = growth inhibition” value is -21.6%.

For the molecule `O=C(c1ccco1)N1CCN(c2cccc(Cl)c2)CC1`, the “activity change, negative = growth inhibition” value is -21.5%.

Regarding `COc1ccc(OC)c(NC(=O)N[C@H](Cc2ccccc2)C(=O)NN)c1`, the “activity change, negative = growth inhibition” value was 9.7%.

Consider `CN(C)Cc1c(O)ccc2c(=O)c(-c3ccccc3Cl)coc12`, for which the “activity change, negative = growth inhibition” value is -2.51%.

Consider `Cc1ccc(S(=O)(=O)NCCC(=O)Nc2cccc(S(N)(=O)=O)c2)cc1C`, for which the “activity change, negative = growth inhibition” value was -7.74%.

In the case of `CCOC(=O)C1CCN(S(=O)(=O)c2cc(F)ccc2OC)CC1`, the “activity change, negative = growth inhibition” value is -17.4%.

For the molecule `O=C1CCCN1CCCNc1ncnc2c1[nH]c1ccccc12`, the “activity change, negative = growth inhibition” value is -24.8%.

For the molecule `COc1ccc(C(=O)OCc2cc(=O)n3ccsc3n2)cc1F`, the “activity change, negative = growth inhibition” value is -17.5%.

Turning to `CCc1nc2cc(C(=O)NCC3CCS(=O)(=O)C3)cc(NC(=O)c3ccccc3OC)c2n1C` (stereo not given), the “activity change, negative = growth inhibition” value was -6.3%.

As for `Cc1c(C(=O)NCC2CC2)sc(=O)n1Cc1cccc(F)c1`, the “activity change, negative = growth inhibition” value is -6%.

For `COc1ccc(C(=O)N2CCC3(CCCN(C(c4ccccc4)c4ccccc4)C3)CC2)cc1`, the “activity change, negative = growth inhibition” value is -2.93%.

Consider `Cc1ccc(CNC(=O)C2CCCN2S(=O)(=O)c2ccc3c(c2)C(C)(C)C(=O)N3C)cc1` (stereo not given), for which the “activity change, negative = growth inhibition” value is -20.1%.

Regarding `Cc1cccc(C(=O)NCCCN2CCCC2=O)c1`, the “activity change, negative = growth inhibition” value was -23.4%.

Turning to `C=CC1=C(C(=O)O)N2C(=O)[C@@H](NC(=O)/C(=N/OCC(=O)O)c3csc(N)n3)[C@H]2SC1`, the “activity change, negative = growth inhibition” value is -3.69%.

Consider `COc1cccc(CNC(=O)CCc2nc(-c3ccc(C)cc3)no2)c1`, for which the “activity change, negative = growth inhibition” value was -22.7%.

Take `Cc1cc(NC(=O)CSc2nnc(-c3ccc(Cl)s3)o2)no1`: the Potency is 16.4 µM (active).

Consider `Cc1ccc(-c2cn3c(n2)sc2cc(C(=O)NCc4cccs4)ccc23)c(C)c1`, for which the Potency was 18.4 µM (active).

Consider `NC(=O)COC(=O)c1ccc2c(c1)C(=O)N(Cc1ccco1)C2=O`, for which the “activity change, negative = growth inhibition” value is -3.81%.

Regarding `CCOc1ccc(-n2c(O)c(/C=N/Nc3nc(C)cc(C)n3)c3ccccc3c2=O)cc1`, the Potency was 3.26 µM (active).

On to `COc1ccc(C(c2nnnn2C2CCCC2)N2CCN(C/C=C/c3ccccc3)CC2)cc1` (stereo not given), for which the Potency is 16.4 µM (active).

Consider `CCc1cccc(C)c1NC(=O)COC(=O)CC1CCCC1`, for which the “activity change, negative = growth inhibition” value was 4.08%.

On to `COc1ccc(CNC(=O)c2ccc3c(c2)nc2n3CCOC2)c(OC)c1`, for which the “activity change, negative = growth inhibition” value is -1.39%.

With `O=C(O)c1ccc(NS(=O)(=O)c2cccc3nsnc23)cc1`, the “activity change, negative = growth inhibition” value was -2.12%.

As for `O=C(CCl)Nc1ccc(Sc2ccc(NC(=O)CCl)cc2)cc1`, the Potency is 5.17 µM (active).

With `COc1ccccc1N(CC(=O)NC1CCCC1)C(=O)C1(C)CC(=O)N=C2C=CC(C)=CN21` (stereo not given), the “activity change, negative = growth inhibition” value was -26.7%.

With `O=c1cc(CSc2ccccn2)nc(N2CCN(c3ccccc3)CC2)[nH]1`, the “activity change, negative = growth inhibition” value was -11.7%.

Consider `CC(=O)Nc1cccc([N+](=O)[O-])c1`, for which the “activity change, negative = growth inhibition” value is 0.516%.

Turning to `Cc1cc2nc(NC(=O)c3ccc(S(=O)(=O)N4CCOCC4)cc3)sc2cc1C`, the “activity change, negative = growth inhibition” value was 2.39%.
